From the supplement of paper PMC6555819

Legend:
Assay in all cases: PBM binding z-score (relative to random genomic background probes); higher = stronger binding; sequences stand for … in GC…GCGATTGACAGCGTAGAATGAAGG
[1] = test system: FXR:RXRa (NR concentration 270 nM, RXRa partner concentration 90 nM)
Outline: (§1)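 Ligand-free nuclear receptor dimers were bound for 1 h to custom Agilent 4×180K protein-binding microarrays. Detection used antibodies against each partner (one per run). Binding z-scores rest on regression-normalized fluorescence, with random background probes as the reference.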

[2] = test system: LXRa:RXRa (NR concentration 270 nM, RXRa partner concentration 90 nM)
Outline: as §1

[3] = test system: LXRa homodimer (NR concentration 270 nM)
Outline: as §1

[4] = test system: LXRb:RXRa (NR concentration 270 nM, RXRa partner concentration 90 nM)
Outline: as §1

[5] = test system: LXRb homodimer (NR concentration 270 nM)
Outline: as §1

[6] = test system: PPARa:RXRa (NR concentration 270 nM, RXRa partner concentration 90 nM)
Outline: as §1

[7] = test system: PPARg:RXRa (NR concentration 180 nM, RXRa partner concentration 90 nM)
Outline: as §1

[8] = test system: PPARg:RXRa 270nM:90nM, anti-RXR (NR concentration 270 nM, RXRa partner concentration 90 nM)
Outline: as §1

[9] = test system: PPARg:RXRa 30nM:10nM, anti-RXR (NR concentration 30 nM, RXRa partner concentration 10 nM)
Outline: as §1

[10] = test system: PPARg:RXRa 90nM:30nM, anti-RXR (NR concentration 90 nM, RXRa partner concentration 30 nM)
Outline: as §1

Row | Sequence | PBM binding z-score [1] | PBM binding z-score [2] | PBM binding z-score [3] | PBM binding z-score [4] | PBM binding z-score [5] | PBM binding z-score [6] | PBM binding z-score [7] | PBM binding z-score [8] | PBM binding z-score [9] | PBM binding z-score [10]
1 | TCATATAAGTAATACAGGTGAAAGTCGGCATCTA | 1.33 | 1.22 | 0.589 | 1.15 | 0.275 | 1.79 | 1.29 | 2.38 | 4.28 | 3.42
2 | TCATATAGGTAAATGCTAGGTGAATGTCCGATCT | 0.466 | 0.779 | 0.287 | 0.767 | 0.0198 | 1.39 | 0.932 | 2.17 | 3.49 | 2.66
3 | CAAACAAGGTCAAGGTCAAAGTCGGTTTGTGCCA | – | – | 4.84 | – | 2.25 | 6.38 | 7.93 | 7.31 | 4.7 | 6.55
4 | GCTAGTTGGTCAGTAAAAGGTCACTCACCGGTCG | 2.88 | 3.91 | 4.1 | 3.49 | 0.861 | 3.87 | 1.93 | 4.19 | 1.77 | 3.49
5 | CGTCCAAGATCATAGGAGGTCAGTGAAGACAGAT | 1.56 | 2.77 | 1.2 | 2.26 | 0.134 | 2.69 | 0.898 | 0.559 | 0.251 | 0.198
6 | CAAACAAGGTCAAGAGGTCAAAGTCCGCTTCCCG | – | – | 7.29 | – | 2.87 | – | 8.71 | 8.05 | 6.08 | 7.7
7 | CCTTACGGGTCATGAGGTTATAGCACGACGAGCG | 7.04 | 4.93 | 0.379 | 3.84 | 0.286 | 5.85 | 5.69 | 5.69 | 2.37 | 4.58
8 | CCAGACAGTTGAGAAGGTAACTCAGCCTCGATTA | 0.18 | 0.172 | 0.398 | 0.125 | 0.336 | 0.142 | 0.175 | -0.218 | 0.0704 | 0.0662
9 | TATACAGGGTCAAAGGCCAGAGTGCGAATGTCGA | 7.16 | 6.05 | 2.6 | 4.8 | 2.58 | 6.08 | 8.23 | 7.43 | 5.95 | 7.86
10 | ATAGGTAGGTTATCGGGTCATTCAGTTTGCGCAT | 3.2 | 3.22 | 1.93 | 3.17 | 1.52 | 3.82 | 4.18 | 4.48 | 1.91 | 3.81
11 | TCTGCTAGCTCAGTTGGTCAGCTAACGAGCTGCC | -1.44 | -1.29 | -1.01 | -1.04 | -0.714 | -0.45 | -1.22 | 0.0147 | 0.674 | 0.449
12 | CGAACGAGGCCATGAGTTGATAGCAAATGCCGAT | -0.039 | -0.24 | -0.636 | -0.483 | -1.01 | 0.273 | 0.728 | 0.586 | -0.00312 | 0.44
13 | CCGAGTAGGTTATGGGGCATTCGGGCAACGGTGA | 0.24 | 0.637 | 0.00114 | 0.528 | -0.313 | 2.4 | 3.36 | 4.85 | 2.16 | 4.57
14 | TCTCGGAGGACACGAAGGTCAGAGCATTCCAGAG | 1.29 | 0.948 | 0.206 | 0.97 | -0.998 | 1.88 | 0.742 | 1.63 | 2.05 | 1.74
15 | TTTACAGGGTCAAAGGCCAGAGTACGAATGTCGA | 6.76 | 5.85 | 2.22 | 4.87 | 1.18 | 6.03 | 8.6 | 7.65 | 6.04 | 7.79
16 | CGTCCAAGGTGAGAGAGGTCAGTGAATGCCGAGT | 2.18 | 2.18 | 0.878 | 2.05 | -0.732 | 3.11 | 1 | 1.7 | 0.115 | 1.07

Row | Sequence | PBM binding z-score [1] | PBM binding z-score [2] | PBM binding z-score [3] | PBM binding z-score [4] | PBM binding z-score [5] | PBM binding z-score [6] | PBM binding z-score [7] | PBM binding z-score [8] | PBM binding z-score [9] | PBM binding z-score [10]
17 | TAGCATAGGTCATTGGGCCAGTATAGTACGCATC | 6.02 | 5.02 | 1.27 | 4.02 | 0.541 | 5.41 | 5.17 | 5.29 | 1.75 | 3.7
18 | AGAATGAGGTTACCAAAGCTCAGGGAAACGCTTG | 1.93 | 3.99 | -0.0854 | 1.96 | -0.341 | 3.46 | 2.2 | 2.57 | 0.532 | 1.81
19 | GGAACGAAGGCATTCGAGTTGATAGCATGGCGAT | -0.551 | -0.66 | -0.692 | -1.09 | -1.23 | -1.8 | 0.416 | -0.825 | -0.794 | -0.901
20 | TCTAGTTGGGCAAAGGTCACACACTCGAAATGCG | 5.48 | 5.45 | 3.14 | 5.08 | 0.789 | 6.58 | 10.4 | 9.73 | 9.07 | 10.3
21 | CGAACTAGGTCAGCACAGGACAGTGAAGGATGAT | 1.86 | 1.18 | -0.345 | 0.466 | -0.737 | 3.51 | 6.07 | 5.31 | 2.4 | 4.32
22 | ATCTCTAGGTAAGACCCAGTTCAGTGAAGAACGC | 0.43 | 0.778 | 0.612 | 0.599 | 0.872 | 0.54 | 0.457 | 0.208 | 0.196 | 0.526
23 | ATCCAAAGGTCGAAGGTGAGTATACCCACCCGAA | 5.05 | 4.12 | 0.34 | 3.2 | 0.577 | 4.95 | 5.19 | 5.37 | 2.53 | 4.33
24 | CCTACTGGGCCAAAAAGGTCATTGCTGCCGATAA | 3.75 | 4.36 | 3.33 | 4.21 | 0.236 | 4.7 | 3.04 | 4.09 | 1.5 | 3.64
25 | ATCTCTAGGTAAAGTTCAATGAAAGATCGATAGA | 2.28 | 3.13 | 2.86 | 2.25 | 1.31 | 3.32 | 4.11 | 5.15 | 3.34 | 4.82
26 | TCTAGCAGGACAGAGGGTCACTCAAGAGGTACGG | 0.869 | 1.11 | -0.354 | 1.18 | -0.839 | 2.19 | 1.45 | 2.25 | 2.15 | 2.31
27 | TCATATAGGAAAATGCTAGGTGAAAGTCCGATCT | 1.09 | 0.845 | 0.237 | 0.489 | -0.0669 | 0.728 | 0.487 | 2.3 | 4.01 | 3.28
28 | CCTTACGGGTCCAGGTTATAGCACGGGTGGTACG | -0.118 | -0.304 | -0.277 | -0.566 | -1.29 | -0.292 | 0.168 | -0.847 | -0.404 | -0.604
29 | CCGACTGGGGCATTAGGTTACCATAAGCCAGCCC | -0.253 | 0.617 | -0.377 | 0.144 | -1.38 | 1.12 | 2.09 | 2.4 | 0.389 | 1.44
30 | AATACAGGGTTACTAGGCCAGAGTAGGTACGAAT | 0.737 | 1.26 | 0.201 | 1.17 | 0.122 | 3.39 | 4.79 | 4.22 | 1.52 | 3.29
31 | CCTAGCAGGTCAGGGTCACTCAAGCATTTCGCTT | 4.58 | 3.54 | 0.113 | 3.41 | -0.723 | 4.61 | 3.59 | 4.22 | 1.09 | 3.27
